The list is not random: actives were taken first. Their share in the collection is about 21%.
HCV inh – blocks hepatitis C virus | Huh7.5.1 HCVcc-Cre infection, luciferase reporter, 44 h | Potency, µM (series often up to 41.8 µM), inactives show top-dose activity change, negative = inhibition, hits mostly inhibitors | 340,000 compounds, 3.4% hits | AID 651820; note: potency is the fitted concentration of half-maximal effect; % is set by controls: 0 for no effect and ±100 for the full control effect
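Antiviral activity was scored by luciferase reporter output from cells infected with HCVcc-Cre (~0.5 moi) in presence of compound, 44 h infection period, cells seeded 1,000/well 4 h prior.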
Pf growth 96h – P. falciparum growth inhibition at 96 hour, primary screen for plastid delayed-death inhibitors; P. falciparum luciferase reporter growth, 96 h; Potency, µM (series often up to 28.7 µM), inactives show at the highest dose activity change, negative = inhibition, most hits filed as inhibitors; 320,000 compounds, 6.9% hits; AID 504834; note: potency is the fitted concentration of half-maximal effect; % is set by controls: 0 for no effect and ±100 for the full control effect
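Erythrocytes infected with luciferase-expressing P. falciparum were dispensed at 2% hematocrit and 0.05% parasitemia (final), then incubated with compounds 96 hours at 37 C in 5% CO2. Luminescence after detection reagent addition reported growth.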
AMA1-RON2 inh – disrupts binding of P. falciparum AMA1 to RON2. AlphaScreen AMA1-biotinylated RON2 peptide binding. AID 720542. Potency, µM (series often up to 58.2 µM), for inactives: at the top dose activity change, negative = inhibition, usual class: inhibitors. 360,000 compounds, 0.2% hits;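 note: potency is the fitted concentration of half-maximal effect; 0% = vehicle wells and -100% = peptide control; nearly all actives have a fitted effect of over 45% in size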
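AMA1 (3D7) with his tag at 25 nM final met compounds first, then biotinylated RON2 peptide at 25 nM; detection used donor plus acceptor beads, 10 µg/mL apiece, read by AlphaScreen after 30 min at room temperature.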
Cycloheximide cs – counter-screen hit for Shiga toxin inhibitors, cycloheximide; AID 2314; 300,000 compounds, 12% hits; cell reporter, cycloheximide protein synthesis inhibition counterscreen; max response, %; in the data active = max response mostly above about 13%, no sharp cut-off; inactive = mostly below about 14%; note: read at 38.3 µM for the half of the compounds with a filed dose; 0% is about no effect
Shiga inhibitor – Shiga toxin inhibition. Vero cells, Shiga toxin protein synthesis inhibition reporter. inhibition, % at 38.7 µM. 290,000 compounds, 9.2% hits; in the data active = inhibition mostly above about 28%, no sharp cut-off; inactive = mostly below about 43%; note: 0% is about no effect
Pf growth 48h – inhibits P. falciparum growth in the first generation, 48 h. 310,000 compounds, 5.9% hits. P. falciparum luciferase growth in erythrocytes, 48 h. Potency, µM (highest dose often 28.7 µM), for inactives: top-dose activity change, negative = inhibition, hits mostly inhibitors. AID 504832; note: potency is the fitted concentration of half-maximal effect; % is set by controls: 0 for no effect and ±100 for the full control effect
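Luciferase-expressing P. falciparum in infected erythrocytes (2% hematocrit, 0.1% parasitemia final) in RPMI 1640/0.5% Albumax were exposed to compound for 48 hours at 37 C, 5% CO2; growth read as luminescence.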
An asterisk follows results filed as active; ? = inconclusive; · = not tested or not shown; [ ] = remark or other dose. Unless noted, calls come from the whole dose curve; as a rule, active = well fitted curve in the direction sought with a large enough effect; inconclusive = small, poorly fitted or top-dose-only effect, or another doubt; inactive = no such curve, though single readings can be large; an effect the other way counts as inactive or inconclusive.

SMILES | HCV inh | Pf growth 96h | AMA1-RON2 inh | Cycloheximide cs | Shiga inhibitor | Pf growth 48h
CC1(C)C(C(=O)N2CCN(c3ccc(Cl)cc3)CC2)C1(C)C | ? | 4.8% | -4.0% | 10.2 | 15.7 | -10.6%
C/C(=N\NC(=O)c1ccccc1O)c1c(O)n(Cc2ccccc2)c(=O)[nH]c1=O | 1.7% | 62.7% | 39.0% | 25.1* | 51.0 | 43.0%
CCN(CC)c1nc2ccccc2c(N)c1-c1ccccc1 | ? | -2.5% | -18.4% | -3.6 | 28.8 | 14.7µM*
O=C(CCNC(=O)N1CCn2c1nc1ccccc12)NCc1ccccc1 | 1.6% | 7.5% | -9.0% | 0.9 | -5.2 | -5.4%
Cc1ccccc1CN1CCN(C(=O)[C@H]2O[C@@H](n3cnc4c(N)ncnc43)[C@H](O)[C@@H]2O)CC1 | · | · | 4.5% | · | · | ·
CCCOC(=O)C1=C(C)NC2=C(C(=O)CCC2)C1c1cccc(OC)c1OC (stereo unspecified) | 2.3% | 8.28µM* | -1.3% | 3.5 | -8.2 | 13.8%
CC1(C)NC(=O)N(CC(=O)N2CCCC(C(F)(F)F)C2)C1=O (stereo unspecified) | 23.4% | 20.6% | 1.6% | · | · | ?
O=C(c1cccs1)N1CCc2c([nH]c3ccccc23)C1c1ccccn1 (stereo unspecified) | 0.3% | 32.8% | 0.6% | -3.8 | -3.0 | ?
CC(C)N1CCN(S(=O)(=O)c2ccccc2)CC1 | 10.4% | 13.5% | ? | -2.8 | -1.7 | 12.2%
O=C(c1ccco1)N(Cc1ccco1)c1ccc(O)cc1 | -2.2% | 9.28µM* | -4.0% | 2.0 | 6.6 | ?
O=C(CN1C(=O)NC2(CCCCCC2)C1=O)NCc1ccccc1Cl | 4.5% | · | -1.2% | · | · | ·
c1ccc2c(c1)CNc1ccccc1O2 | -4.5% | -13.2% | -1.3% | 10.0 | -2.2 | 17.4%
O=C(Nc1cccc(Cl)c1)Nc1cccc(Cl)c1 | -20.2% | -16.9% | 2.7% | 19.6* | 68.5* | 3.7µM*
Cc1ccc(C(=O)OCC(=O)NCc2ccc(Cl)cc2)s1 | · | · | -13.5% | · | · | ·
CCN1CCN(c2c(/C=C3\SC(=S)N(Cc4ccco4)C3=O)c(C)c(C#N)c(=O)n2C)CC1 | 2.24µM* | ? | 15.7% | -2.1 | -11.3 | 2.33µM*
CSc1cccc(NC(=S)N2CCCN(Cc3cccc(Cl)c3)C2)c1 | ? | 40.1% | 16.0% | -8.3 | -6.4 | 10.4µM*
CN1C(=O)N(CC(=O)Nc2sccc2C(N)=O)C(=O)C12CCCCC2 | -8.2% | ? | 92.9% | · | · | -7.5%
Cc1ccc(C(C)(C)NC(=O)C2CCC(=O)N(CC3CCCCC3)C2)cc1 (stereo unspecified) | -0.7% | ? | 3.6% | 1.7 | 0.8 | -1.4%
Cc1ccc([N+](=O)[O-])cc1N=Nc1c(-c2ccc([N+](=O)[O-])cc2)[nH]n(C(N)=S)c1=O | 7.94µM* | -3.8% | 106.8% | 5.1 | 48.5 | ?
CCSc1nnc(Cn2c(=O)sc3ccccc32)n1-c1ccc(OC)cc1 | -6.4% | ? | -0.5% | 1.4 | 17.6 | -12.0%
COC(=O)c1ccc(OCC(O)CN2CCc3cc(OC)c(OC)cc3C2c2ccccc2)cc1 (stereo unspecified) | 7.94µM* | 10.4µM* | ? | -1.5 | -4.7 | ?
Cc1cc(-c2nc(-c3ccc(C(C)(C)C)cc3)no2)no1 | ? | 118.9% | 17.2% | 39.5* | 53.4* | 405.0%
CCOc1cc2c(cc1OCC)C(c1ccc(F)cc1)NCC2 (stereo unspecified) | 9.4% | · | -0.5% | · | · | ·
CCC1(CC)C(=O)C2=C3C1[C@H](C(=O)OC)CC(C(=O)OC)C[C@H]3[C@H]1C(=O)N(C)C(=O)[C@H]1[C@H]2C (stereo partly specified) | · | · | · | 1.0 | -2.8 | ·
Cc1ccc(C2=NN(CCC(=O)NCc3ccc4c(c3)OCO4)C(=O)CC2)cc1 | -1.9% | ? | 8.9% | 20.3* | -4.0 | 6.2%
SMILES | HCV inh | Pf growth 96h | AMA1-RON2 inh | Cycloheximide cs | Shiga inhibitor | Pf growth 48h
Nc1ccc2nc(-c3cccc(-c4nc5ccc(N)cc5[nH]4)c3)[nH]c2c1 | -21.0% | 0.0% | ? | 9.7 | -3.5 | 1.85µM*
Cc1ccc(OCC(=O)Nc2ccc3c(c2)nc2n3CCOC2)cc1 | -16.1% | -29.9% | 0.3% | 2.6 | -4.6 | ?
Cc1cc2c(s1)c1cnn(Cc3cccc(Cn4ncc5c6sc(C)cc6n(C)c5c4=O)c3F)c(=O)c1n2C | · | · | · | -4.2 | -1.3 | ·
CCCS(=O)(=O)NCc1cn2c(C)csc2n1 | 9.8% | 96.8% | 30.1% | 32.2* | 49.4* | 98.8%
CCOC(=O)N/N=C/c1cn(CCCOc2ccccc2)c2ccccc12 | ? | -16.1% | 1.6% | 45.7* | 66.1* | -1.0%
OC[C@@H]1O[C@@H](O)[C@H](O)[C@H](O)[C@@H]1O | · | · | · | -6.5 | -10.4 | ·
CCCS(=O)(=O)NC(=O)C1(C)CCN(C(=O)c2cccc(OC(F)(F)F)c2)C1 (stereo unspecified) | · | · | 21.0% | · | · | ·
CN(CCO)c1ccc2c(c1)OC[C@@H](Cc1ccccc1)NS2(=O)=O | · | · | -19.1% | · | · | ·
c1coc(CN2CCN(C(c3cccs3)c3nnnn3C3CCCC3)CC2)c1 (stereo unspecified) | 11.9% | 32.0% | 0.0% | 11.2 | -17.4 | 7.8%
COc1cccc(CCc2nnc(CCC(=O)N3CCCC3c3nccs3)o2)c1 (stereo unspecified) | 7.3% | 5.86µM* | 12.5% | -0.9 | -16.4 | -2.9%
Cc1cc(C)cc(N2C(=O)NC(=O)/C(=C/c3cccn3-c3ccc(Cl)cc3)C2=O)c1 | 10.8% | 42.7% | -11.3% | 0.5 | 6.6 | 17.4%
CC1CCN(C(=O)CC#N)CC1 | 5.4% | 18.9% | -2.9% | -2.0 | 11.5 | 0.9%
Cc1nc(-c2ccc(Cl)cc2)sc1C1(C)CC(c2ccc([N+](=O)[O-])cc2)=NO1 (stereo unspecified) | 10.4% | 16.5% | 1.4% | 6.0 | 1.6 | 36.7%
CCOc1ccc(-c2nonc2NC(=O)c2ccco2)cc1 | 4.9% | 10.4µM* | -5.8% | -3.0 | -10.5 | 0.3%
Cc1cc(C(=O)CN2C(=O)c3cccc(N)c3C2=O)c(C)n1Cc1cccs1 | 4.7% | 11.1% | 15.7% | 34.0* | 83.5* | ·
COc1ccc(S(=O)(=O)N2CCC(C(=O)NC3CC3)CC2)cc1 | 8.1% | 14.8% | -6.0% | 8.2 | -8.6 | 9.28µM*
Cc1[nH]c2ccccc2c1CCN(Cc1cccnc1)C(=S)Nc1cccc(F)c1 | 15.8µM* | ? | ? | -1.0 | -10.2 | ?
CCOc1ccccc1/C=C/c1onc(C)c1S(=O)(=O)N1CCC(C(=O)NC(C)C)CC1 | ? | 56.8% | -1.9% | 1.3 | -1.1 | ?
COCCNC(=O)c1cc(-c2ccc(-c3ccccc3)cc2)nc2ccccc12 | 10µM* | -5.2% | 13.2% | 1.0 | -14.5 | 20.9%
CNC(=O)CSc1nnc(-c2ccco2)n1-c1cccc(C)c1 | -27.1% | -12.7% | 8.9% | 1.6 | -15.1 | -20.6%
COc1cc(/C=C/C(=O)OCC(=O)NCCN2C(=O)CSC2=O)ccc1OCC#N | 19.2% | 10.4µM* | 7.4% | · | · | ?

Bioassay records as filed in PubChem BioAssay.
